Screening results (PubChem)
D1 potentiator – Potentiators of Human D1 Dopamine Receptor: qHTS; 360,000 tested, 0.036% active; D(1A) dopamine receptor (Homo sapiens), P21728; HEK293 TREx D1 cells, calcium flux, dopamine EC20 potentiation; potentiation, % at 10 µM; in the data active = potentiation above about 30%; also: 0% is about no effect
TRHR ag – qHTS for Small Molecule Agonists and Allosteric Enhancers of Human TRH Receptor: Primary Screen for Agonists; Thyrotropin-releasing hormone receptor (Homo sapiens), P34981; TRHR cells, calcium flux fluo-8, FDSS agonist mode; activation, % at 2 µM; 360,000 tested, 0.18% active; also: 0% is about no effect
Target sequence (P34981 whole entry, looked up): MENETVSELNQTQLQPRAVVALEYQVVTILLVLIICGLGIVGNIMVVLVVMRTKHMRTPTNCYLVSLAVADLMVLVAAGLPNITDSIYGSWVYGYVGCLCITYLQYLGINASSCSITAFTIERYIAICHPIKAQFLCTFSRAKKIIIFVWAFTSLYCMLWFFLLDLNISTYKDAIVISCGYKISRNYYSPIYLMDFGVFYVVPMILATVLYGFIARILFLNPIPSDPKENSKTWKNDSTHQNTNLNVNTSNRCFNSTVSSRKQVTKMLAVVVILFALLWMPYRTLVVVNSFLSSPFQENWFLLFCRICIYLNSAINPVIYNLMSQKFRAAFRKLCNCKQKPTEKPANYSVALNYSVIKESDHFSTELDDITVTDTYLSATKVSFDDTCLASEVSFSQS
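In this calcium-flux screen, cells bearing human TRHR are dye-loaded with fluo-8, baselined for 10 cycles, then exposed to library compounds; positive kinetic calcium responses during the agonist phase mark hits, with TRH as control.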
TRHR PAM – qHTS for Small Molecule Agonists and Allosteric Enhancers of Human TRH Receptor: Primary Screen for Enhancers; TRHR cells, fluo-8 calcium fluorescence, EC20 TRH enhancement; 360,000 tested, 0.66% active; Thyrotropin-releasing hormone receptor (Homo sapiens), P34981; enhancement, % at 2 µM; AID 493056, 2011; in the data active = enhancement above about 30%; also: 0% is about no effect
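Enhancer read-out: after compound pinning and an initial kinetic agonist-mode read, an EC20 of TRH (10 nM final) was injected and fluo-8 calcium signal (Ex 480/Em 530) followed at 1 s/cycle for 100 cycles in TRHR-expressing cells.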
D1 antag – Antagonist of Human D 1 Dopamine Receptor: qHTS | D(1A) dopamine receptor (Homo sapiens), P21728 | HEK293 TREx D1 cells, calcium flux, dopamine EC80; active compounds read low | activity change, negative = inhibition, % at 10 µM | 360,000 tested, 3.2% active; in the data active = activity change below about -30%; also: % is scaled to controls: 0 for no effect and ±100 for the full control effect
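Inducible Hek293 Trex D1 cells (tetracycline, overnight, 30 C). Calcium dye 30–90 min RT. Antagonist mode: EC80 dopamine added after 180 s compound read.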
D1 agonist – Allosteric Agonists of the Human D1 Dopamine Receptor: qHTS | D(1A) dopamine receptor (Homo sapiens), P21728 | HEK293 T-REx D1 cells, calcium flux, agonist mode | activation, % at 2 µM | 360,000 tested, 1% active | AID 504660, 2011; also: 0% is about no effect
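Inducible HEK293 T-REx D1 cells, force-coupled to calcium signalling, were plated at 4000 cells/well with tetracycline and held overnight at 30 C. After no-wash calcium dye loading, compound-evoked calcium rise over 180 s flagged agonists.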
Numbers without * were called inactive; . = no result shown; ! = not confirmed by another sample. This is a sample that favours compounds with a hit; in the whole collection about 4.6% have one here. Rule as the data show it, unless noted: active = activation above about 30%; inactive = the rest.

SMILES	D1 potentiator	TRHR ag	TRHR PAM	D1 antag	D1 agonist
COc1ccc(S(=O)(=O)NC(N)=NCCc2ccccc2OC)cc1	-6	0	-6	-53*	2
O=C(Nc1ccc(Cl)cc1)c1ccc2nsnc2c1	-15	0	-8	-47*	20
CCN(C(=O)CSc1nc2ccccc2nc1Cc1cccc(OC)c1)c1cccc(C)c1	-1	2	-3	-6	21
COC(=O)c1ccc(Sc2ccc(C)cc2)c(N)c1	-11	-1	-4	-36*	10
Cc1sc2nc(C)n(/N=C/c3ccccc3O)c(=O)c2c1C	0	0	-1	17	1
CCn1c(NC2CCCCC2)nc2ccccc21	-7	0	2	-34*	0
CCCCn1c(=O)n(-c2cc(OC)ccc2OC)c(=O)c2c3c(sc21)CN(C(C)=O)CC3	-6	0	4	9	0
COc1ccc2nc(N/C(N)=N/C(=S)Nc3ccccc3)nc(C)c2c1	0	0	4	18	-2
COc1ccc(CN2C(=O)CC(Cc3cc(C)cc(C)c3)C2=O)cc1OC (stereo not given)	-9	-1	3	-43*	2
COc1cc(C(=O)NCCOc2ccccc2)c(Br)c(OC)c1OC	-6	-1	1	0	0
O=[N+]([O-])c1cccc(S(=O)(=O)c2ccc(NCCO)c([N+](=O)[O-])c2)c1	-2	0	-11	-44*	6
CCCNC(=O)OC[C@H]1O[C@H](CCO/N=C(\C)CCN2CCc3nc(-c4ccccc4)c(-c4ccccc4)cc3C2)C=C[C@@H]1Oc1ccc(OC)cc1	-2	0	-2	-15	4
CC1CCc2nc(NC(=O)C3CCCO3)sc2C1 (stereo not given)	6	0	-1	7	1
CCOc1ccccc1NC(=O)c1cnn2c(C(F)F)cc(-c3ccccc3)nc12	1	1	6	-6	0
Cc1cc(C)c2c(=O)[nH]c(SCC(=O)Nc3ccc(N(C)C)cc3)nc2n1	13	0	-1	-35*	1
Cc1ccc(NC(=O)CN(C)Cc2cccs2)cc1Cl	-2	0	33*	6	-3
Cc1ccc(OCC(=O)NNC(=S)NC(=O)C(C)(C)C)c(Br)c1	-1	17	-4	-2	82*
COc1ccccc1N1CCN(CCCNC(=O)Cn2ncc3c([nH]c4ccccc43)c2=O)CC1	-13	0	32*!	-30	0
COc1cccc(CNC(=O)c2ccc(CS(=O)(=O)Cc3ccccc3C)o2)c1	-3	0	-3	15	9
Cc1cc(N2C(=O)c3ccc(C(=O)Nc4ccc(O)cc4C(=O)O)cc3C2=O)no1	-1	0	0	-35*	12
Clc1ccccc1CNCCCSc1nnnn1-c1ccccc1	-1	0	-1	1	31*
CCCN(C(=O)c1c(C)oc2ncn(CC(C)C)c(=O)c12)c1ccccc1C	1	0	-4	5	-1
CCOc1ccc(C(C(=O)NC2CCCC2)N(CCCO)C(=O)c2ccc(-c3ccccc3)[nH]2)cc1 (stereo not given)	3	-1	-7	-30*	1
CCOc1ccc(S(=O)(=O)Nc2ccc(C(=O)N3CC(C)OC(C)C3)cc2)cc1 (stereo not given)	4	4	3	2	31*
Cc1cc(C)cc(OCC(=O)N(Cc2cccs2)c2ccc(Cl)cc2)c1	1	1	0	10	33*
SMILES	D1 potentiator	TRHR ag	TRHR PAM	D1 antag	D1 agonist
CC(=O)NC1CCCN(O)C(=O)/C=C(\C)CCOC(=O)C(NC(C)=O)CCCN(O)C(=O)/C=C(\C)CCOC(=O)C(NC(C)=O)CCCN(O)C(=O)/C=C(\C)CCOC1=O (stereo not given)	0	0	36*	11	-4
CCCC(=O)Nc1cc(-c2nc3cccnc3s2)ccc1C	-3	0	15	24	49*
CSc1cccc(NC(=O)N2CCN(S(=O)(=O)c3ccc4c(ccn4C)c3)CC2)c1	-1	0	-15	11	9
NC(=O)c1ccc(NC(=O)CSc2nnc(C3CCCCC3)n2N)cc1	2	0	-8	12	2
COc1ccc(OC)c(C2c3c(-c4ccc(Br)cc4)n[nH]c3C(=O)N2c2ccc(Cl)cc2)c1 (stereo not given)	4	2	7	-4	4
COc1cc([C@@H]2C[C@H]3CN(c4ccccc4)C(=O)[C@]34CCCN24)cc(OC)c1OC	-1	1	6	-41*	0
COCCCNc1ncnc2c1c(-c1ccccc1)cn2-c1ccc(C)c(Cl)c1	2	0	-2	11	2
Cc1ccc(N/C(N)=N/c2nc(C)cc(C)n2)cc1	-20	22	-16	-74*	16
Cc1cc(C)cc(-n2ccnc2SCC(=O)Nc2ccc(C)cc2C)c1	2	0	-5	-18	7
CCn1c(CNc2ccc(F)cc2)nnc1SCC(=O)N1CCCc2ccccc21	1	0	0	-31*	2
CCCCC(=NCCc1c(C)[nH]c2ccc(OC)cc12)C1=C(O)CC(c2ccccc2)CC1=O (stereo not given)	10	-1	-7	-34*	6
CCOc1ccccc1NC(=O)c1cccc2ccccc12	-2	0	-12	-5	4
CCOC(=O)Cn1c(=O)n(CC2CCCO2)c2nc(-c3ccc(C(C)C)cc3)nc(C(N)=O)c21 (stereo not given)	-1	0	9	7	2
CCOc1ccc(C(=O)Nc2ccc3nc(SCC(=O)N4CCc5ccccc54)sc3c2)cc1	0	-1	24	-1	0
CCOc1ccc2oc(=O)cc(CN3CCN(c4ccccc4OC)CC3)c2c1	3	-1	47*	18	1
CCN(C(=O)CSc1nc(-c2ccccc2)no1)c1cccc(C)c1	2	1	-5	21	11
CC(=O)c1cc(-c2ccccc2)n(CCC(=O)Nc2cc(C)cc(C)c2)c1C	-6	-1	2	1	9
COc1cc2c(c(OC)c1OC)-c1c(cc3c(c1O)OCO3)C[C@@H](C)[C@@H](C)C2	2	0	-8	-15	5
Cc1ccc(-c2ccc(/C=C(\C#N)C(=O)Nc3cc(C)nn3-c3ccccc3)o2)cc1	-8	17	-2	-25	61*
COc1ccccc1C(=O)NCCC(=O)NCC(c1ccccc1OC)N1CCCC1 (stereo not given)	-1	0	-3	3	2
Cc1cc2ncc(-c3cccs3)nc2cc1C	-3	0	31*	-6	0
O=[N+]([O-])c1ccc(-c2cn3nc(-c4ccccc4)c(-c4ccccc4)nc3n2)cc1	1	4	2	-19	10
O=C(Nc1ccc(F)cc1)C1CCN(S(=O)(=O)c2ccc3c(c2)CCCN3C(=O)C2CCC2)CC1	-6	0	-2	-22	0
